Assay results published in PubChem BioAssay (Tox21).
Records with an inconclusive call do not appear. A call without a number means that no potency is given here. Activity calls are given as the source filed them. The call rests on the fitted dose curve; in most records, active means well fitted inhibition curve with a large enough effect in the repeat runs; inconclusive means weak or mixed curves; inactive means no such curve, though single readings can be large or run the other way.

Molecular target: Cytochrome P450 3A4 (Homo sapiens) (UniProt P08684)
Sequence (P08684 whole entry, looked up): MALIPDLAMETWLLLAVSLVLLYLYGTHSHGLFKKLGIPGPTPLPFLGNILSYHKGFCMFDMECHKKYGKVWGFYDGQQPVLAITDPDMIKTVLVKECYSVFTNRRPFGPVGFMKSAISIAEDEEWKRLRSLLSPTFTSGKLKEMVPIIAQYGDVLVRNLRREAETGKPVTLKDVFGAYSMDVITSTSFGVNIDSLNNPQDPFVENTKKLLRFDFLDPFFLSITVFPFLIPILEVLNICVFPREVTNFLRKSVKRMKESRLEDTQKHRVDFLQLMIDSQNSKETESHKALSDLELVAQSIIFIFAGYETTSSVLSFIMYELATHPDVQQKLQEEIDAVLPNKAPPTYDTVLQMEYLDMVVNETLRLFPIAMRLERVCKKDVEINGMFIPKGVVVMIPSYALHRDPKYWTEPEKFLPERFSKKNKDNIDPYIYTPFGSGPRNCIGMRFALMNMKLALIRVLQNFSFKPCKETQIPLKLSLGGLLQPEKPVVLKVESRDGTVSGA
Assay: Cytochrome P450 Family 3 Subfamily A Member 4 (CYP3A4) small molecule antagonists: luciferase reporter qHTS assay (AID 1671201); further: nearly all actives have a fitted effect of over 50% in size
Details: P450-Glo CYP3A4 enzyme, luciferin luminescence, 1 h; series mostly up to 115 µM
Method in brief: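 Luminescent readout (RLU) proportional to CYP3A4 activity, from luciferin generated off a proluciferin substrate. Enzyme–substrate mix plus compound 10 min at room temp, NADPH regeneration 1 h, detection reagent 20 min.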
Potency means the concentration at half of the fitted maximal effect.

Structure (SMILES) | Potency
O=C(CCCCCCCCc1cccnc1)N1CCC(C=C(c2ccccc2)c2ccccc2)CC1 | 399 nM (active)
CC1=CC[C@@H](C(C)(C)O)CC1 | inactive
CN1CCN(c2ccccc2/C=C2\SCCN(c3ccc(Cl)c(Cl)c3)C2=O)CC1 | 3990 nM (active)
CCC(=O)OC/C=C(\C)CCC=C(C)C | inactive
CC(O)(c1ccc(Cl)cc1)c1ccc(Cl)cc1 | inactive
O=c1[nH]cccc1O | inactive
O[Si](c1ccccc1)(c1ccccc1)c1ccccc1 | inactive
C=Cc1ccncc1 | inactive
COc1c(Br)cc(Br)c(C)c1Br | inactive
CCCCCCCCCCCCCCCCC(C(=O)O)C(O)(CC(=O)O)C(=O)O (stereo not drawn) | inactive
COC(=O)c1ccc([N+](=O)[O-])cc1 | inactive
CN(C/C=C/c1ccccc1)Cc1cccc2ccccc12 | inactive
CC(C)=NNC(N)=S | inactive
